This passage reports growth results from PubChem BioAssay (NCI).

The panel holds about 83,000 compounds, 20% with a hit somewhere; the sample as a whole holds those more often.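 Cell lines were cultured in 96-well plates, exposed to a single compound concentration, and assessed for percent growth 48 hours later.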 A number with no mark means an inactive call. The source made the active and inactive calls. Rule for the calls: active = growth percent below 10; inactive = the rest.

Test systems include HCT-15 colon; HT29 colon; SNB-75 CNS; SNB-19 CNS; PC-3 prostate; SK-MEL-5 melanoma; UACC-62 melanoma; LOX IMVI melanoma; SK-MEL-28 melanoma.
Common to all, as to assay: NCI-60 one-dose screen, 48 h (100 = growth as untreated, 0 = no growth, -100 = all killed)
Holding throughout (settings): 10 µM unless noted

On to `COc1ccc(/C=C2\N=C3SC=C(N)N3C2=O)cc1`, for which the growth in the assay on HCT-15 colon is 20.7%; in the assay with HT29 colon it was 9.12% (active); in the assay with SNB-75 CNS, 25.2%; in the assay on SNB-19 CNS, 53.8%; with PC-3 prostate, 20.6%; in the assay on SK-MEL-5 melanoma it was 4.65% (active). The growth was 23% with UACC-62 melanoma, -47.5% (active) with LOX IMVI melanoma and 43.7% in the assay with SK-MEL-28 melanoma.
`CC[C@H](Nc1cc(C)nc(N)n1)c1nc2cccc(NCc3ccc(C(=O)NO)cc3)c2c(=O)n1-c1ccccc1`: the growth in the assay on HCT-15 colon is 92.5%; in the assay with HT29 colon, 10.2%; in the assay on SNB-75 CNS, 15.7%; with SNB-19 CNS, -40.3% (active); with PC-3 prostate it was 12.4%; with SK-MEL-5 melanoma it was 30%. Further, the growth with UACC-62 melanoma is 9.65% (active); with LOX IMVI melanoma, -57.9% (active); in the assay on SK-MEL-28 melanoma it was 5.53% (active).
Turning to `O=S(=O)(Nc1ccc(Cl)cc1Cl)c1ccc(-c2cnc(C3CC3)o2)cc1`, the growth in the assay with HCT-15 colon was 24.3%; in the assay on HT29 colon, 1.27% (active); in the assay on SNB-75 CNS, 5.51% (active); in the assay on SNB-19 CNS, 43.6%; in the assay with PC-3 prostate, 28.1%; with SK-MEL-5 melanoma, 8.59% (active). Also, the growth with UACC-62 melanoma was 35.3%; in the assay with LOX IMVI melanoma, 43.3%; in the assay with SK-MEL-28 melanoma, 55.3%.
In the case of `O=C(/C=C/c1ccc(Cl)cc1)c1ccc(O)c(CN2CCN(c3cc4c(cc3F)c(=O)c(C(=O)O)cn4C3CC3)CC2)c1`, the growth is 45.4% in the assay with HCT-15 colon; 33.8% in the assay with HT29 colon; 4.51% (active) in the assay with SNB-75 CNS; 33.2% in the assay with SNB-19 CNS; 47.3% in the assay with PC-3 prostate; 29.8% in the assay with SK-MEL-5 melanoma. The growth with UACC-62 melanoma is 38.2%; with LOX IMVI melanoma, 38.6%; in the assay with SK-MEL-28 melanoma, 62.1%.
Take `Nc1cc(-c2nc3sccn3c2-c2ccnc(NCCCNS(=O)(=O)c3ccc(F)cc3)n2)ccc1F`: the growth in the assay with HCT-15 colon was 28.3%; with HT29 colon, 17.8%; in the assay with SNB-75 CNS, 68.7%; in the assay on SNB-19 CNS it was 88%; in the assay on PC-3 prostate, 48.6%; in the assay on SK-MEL-5 melanoma, 27.2%. The growth with UACC-62 melanoma was 21.2%; with LOX IMVI melanoma, 34.1%; in the assay with SK-MEL-28 melanoma, 50.7%.
On to `CCCCCCCCCCCCCCCCNCCC[C@@H](C)[C@H]1CC[C@H]2[C@@H]3[C@H](OCCCN)C[C@@H]4C[C@H](OCCCN)CC[C@]4(C)[C@H]3C[C@H](OCCCN)[C@]12C`, for which the growth was 7.08% (active) in the assay with HCT-15 colon; -41% (active) with HT29 colon; -64.8% (active) in the assay with SNB-75 CNS; -66.6% (active) in the assay on SNB-19 CNS; -14.4% (active) with PC-3 prostate; 3.14% (active) in the assay with SK-MEL-5 melanoma. The growth with UACC-62 melanoma was -64.2% (active); in the assay with LOX IMVI melanoma, -60.4% (active); in the assay on SK-MEL-28 melanoma, -64.7% (active).
For the compound `CC#Cc1nc2ccccc2c(=O)[nH]1`, the growth is 3.71% (active) with HCT-15 colon; 51.2% with HT29 colon; -2.64% (active) with SNB-75 CNS; 123% in the assay with SNB-19 CNS; 61.4% in the assay on PC-3 prostate; -10% (active) in the assay with SK-MEL-5 melanoma. The growth in the assay with UACC-62 melanoma was 50.1%; with LOX IMVI melanoma it was -60.1% (active); in the assay on SK-MEL-28 melanoma it was 54.3%.
For `CN(C)CCOc1ccc(-c2nc3ccc(-c4nc5ccc(N6CCN(C)CC6)cc5[nH]4)cc3[nH]2)cc1`, the growth with HCT-15 colon was 101%; in the assay with HT29 colon it was 42.4%; in the assay on SNB-75 CNS, 89.8%; with SNB-19 CNS, 69.4%; in the assay with PC-3 prostate it was 76.2%; with SK-MEL-5 melanoma, 37.5%. Also, the growth was 2.8% (active) with UACC-62 melanoma, 67.9% in the assay with LOX IMVI melanoma and 45.3% with SK-MEL-28 melanoma.
With `CSc1nc(NCCO)c(C#N)c(-c2cccc(N)c2)n1`, the growth in the assay on HCT-15 colon was 98.1%; in the assay on HT29 colon it was 108%; in the assay on SNB-75 CNS, 58.5%; with SNB-19 CNS, 96%; in the assay with PC-3 prostate it was 94.7%; in the assay on SK-MEL-5 melanoma, 96.5%. The growth with UACC-62 melanoma was 94.8%; in the assay on LOX IMVI melanoma it was 93.5%; in the assay with SK-MEL-28 melanoma it was 116%.
With `Cc1ccc(NC(=O)c2sc3nc4c(cc3c2N)C(=O)CCC4)cc1C`, the growth with HCT-15 colon was 30.6%; in the assay with HT29 colon it was 9.71% (active); in the assay with SNB-75 CNS it was -10.3% (active); in the assay with SNB-19 CNS, 69.3%; in the assay with PC-3 prostate, 22.4%; in the assay on SK-MEL-5 melanoma, 26.9%. Besides, the growth with UACC-62 melanoma was 39.6%; in the assay with LOX IMVI melanoma it was 39.2%; in the assay on SK-MEL-28 melanoma, 37.3%.
`Cc1cc(Nc2nc(N3CCN(C)CC3)nc3ccccc23)n[nH]1`: the growth is 56.5% in the assay with HCT-15 colon; 61.5% in the assay with HT29 colon; -15.8% (active) in the assay with SNB-75 CNS; 90.8% in the assay on SNB-19 CNS; 71.6% with PC-3 prostate; 89.9% with SK-MEL-5 melanoma. For the same compound, the growth with UACC-62 melanoma is 67.9%; in the assay on LOX IMVI melanoma it was 73%; with SK-MEL-28 melanoma, 68.8%.
On to `CCOC(=O)CC(C)=N`, for which the growth with HCT-15 colon is 105%; with HT29 colon it was 103%; in the assay on SNB-75 CNS, 84%; in the assay with SNB-19 CNS, 99.7%; in the assay on PC-3 prostate, 104%; in the assay with SK-MEL-5 melanoma, 100%. Moreover, the growth is 102% with UACC-62 melanoma, 118% with LOX IMVI melanoma and 101% with SK-MEL-28 melanoma.
Turning to `CCCCCCCCCCCCS(=O)CC(C)O` (stereo not drawn), the growth was 104% with HCT-15 colon; 110% with HT29 colon; 78.3% in the assay on SNB-75 CNS; 98.6% in the assay with SNB-19 CNS; 99.3% in the assay on PC-3 prostate; 103% in the assay on SK-MEL-5 melanoma. Besides, the growth in the assay with UACC-62 melanoma is 92.6%; with LOX IMVI melanoma, 111%; in the assay on SK-MEL-28 melanoma, 102%.
As for `O=C(/C=C/c1ccc(B(O)O)cc1)/C=C/c1ccc(B(O)O)cc1`, the growth in the assay with HCT-15 colon was 8.01% (active); with HT29 colon, -8.22% (active); in the assay on SNB-75 CNS, 72.4%; in the assay on SNB-19 CNS, 69%; in the assay with PC-3 prostate, 57.1%; with SK-MEL-5 melanoma it was 85.5%. For the same compound, the growth with UACC-62 melanoma is 13%; in the assay on LOX IMVI melanoma it was -36.5% (active); with SK-MEL-28 melanoma, 86.7%.
On to `Cc1cc(Nc2nc(N3CCNCC3)nc3ccccc23)n[nH]1`, for which the growth with HCT-15 colon was 70.5%; in the assay on HT29 colon it was 82.1%; in the assay with SNB-75 CNS it was -16.6% (active); in the assay on SNB-19 CNS, 101%; with PC-3 prostate, 80.8%; with SK-MEL-5 melanoma, 95.8%. Further, the values for the growth in the assay with UACC-62 melanoma, in the assay on LOX IMVI melanoma and with SK-MEL-28 melanoma were 74.6%, 88.6% and 86%, respectively.
In the case of `O=C1/C(=C/c2ccc(Cl)cc2Cl)CN(S(=O)(=O)c2ccccc2)C/C1=C\c1ccc(Cl)cc1Cl`, the growth in the assay with HCT-15 colon is -14.7% (active); in the assay on HT29 colon, -27.5% (active); in the assay on SNB-75 CNS it was 27.8%; with SNB-19 CNS, 39.1%; in the assay on PC-3 prostate, 6.14% (active); in the assay on SK-MEL-5 melanoma, 47.5%. Moreover, the growth in the assay with UACC-62 melanoma is 2.57% (active); with LOX IMVI melanoma, -58.7% (active); with SK-MEL-28 melanoma, 34.4%.
For the compound `O=C1Nc2ccccc2C12CC(c1ccc(Cl)cc1)=NN2` (stereo not drawn), the growth was 97.7% in the assay with HCT-15 colon; 97.1% with HT29 colon; 76% in the assay with SNB-75 CNS; 90.9% in the assay on SNB-19 CNS; 78.2% in the assay on PC-3 prostate; 92.4% with SK-MEL-5 melanoma. Also, the growth is 95% in the assay on UACC-62 melanoma, 99.5% in the assay with LOX IMVI melanoma and 97.7% with SK-MEL-28 melanoma.
